These results are taken from PubChem BioAssay (NCATS).

A short description of assay [1]: qHTS for Activators of p53 Stress Response Pathway screened against the NCATS CANVASS Library (AID 1347388). Also: potency is read from the fitted curve at half-maximal effect. As to activation: 0% is about no effect. An outline of the steps:
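Beta-lactamase reporter driven by p53 response elements in HCT-116 cells, read as the 460 nm/530 nm emission ratio after CCF4 loading, following 16 h of exposure to an 11-point series. Cell viability was measured in the same wells by CellTiter-Glo luminescence.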
For orientation: Quantitative high-throughput screening tests each substance at several concentrations.

Assay [2] is described as follows: HEK-293 Cancer Cell Toxicity qHTS against the NCATS CANVASS Library (AID 1347355). Also: series mostly up to about 46 µM; nearly all actives have a fitted effect of over 65% in size. As to activity change, negative = cytotoxicity: % is scaled to controls: 0 for no effect and ±100 for the full control effect. An outline of the steps: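 Cells were seeded at 1000 per well and allowed to settle 4 hours at 37 degrees C before pin transfer of compounds as an 11-point series. Viability was read by CellTiter-Glo luminescence after 72 hours' exposure.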
The nature of assay [3]: DH5-alpha competent E. coli microbial cell viability qHTS against the NCATS CANVASS Library (AID 1347377). The following applies: outcome: dose series up to 46.1 µM unless noted. An outline of the steps:
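DH5-alpha E. coli suspension (0.9 OD culture diluted to 0.2 OD) exposed to compounds in an 11-point series, overnight at 37C, 5% CO2. Viability read as ATP by BacTiter-Glo luminescence after 20 min at room temperature.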

The nature of assay [4]: qHTS assay for small molecule disruptors of mitochondrial membrane potential screened against the NCATS CANVASS Library (AID 1347389). Also: nearly all actives have a fitted effect of over 60% in size. Also: potency is read from the fitted curve at half-maximal effect. As to activity change, negative = depolarization: series mostly up to about 46 µM; % is scaled to controls: 0 for no effect and ±100 for the full control effect. The gist of the method: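 HepG2 cells (2,000/well) were plated overnight at 37C, exposed to compound for 1 hr at 37C/5% CO2, then loaded with Mito-MPS dye for 30 min. Depolarization was read as a drop in red (590 nm) to green (535 nm) fluorescence ratio.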

Assay [5] is described as follows: qHTS for inhibitors of ER calcium dysfunction: SERCaMP assay screened against the NCATS CANVASS Library (AID 1347393). Also: nearly all actives have a fitted effect of over 40% in size. Also: potency is read from the fitted curve at half-maximal effect. An outline of the steps:
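Thapsigargin-induced ER calcium depletion drives GLuc-SERCaMP secretion from SH-SY5Y cells; compounds given 16 h beforehand were scored by lowered coelenterazine luminescence after 4 h challenge.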

A short description of assay [6]: SW1088 Cancer Cell Toxicity qHTS against the NCATS CANVASS Library (AID 1347350). Also: nearly all actives have a fitted effect of over 75% in size. As to activity change, negative = cytotoxicity: series mostly up to about 38 µM; % is scaled to controls: 0 for no effect and ±100 for the full control effect. The gist of the method: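 In this cytotoxicity screen, 1000 cells per well rested 4 hours, then received compound (11 concentrations) for a 72-hour incubation; an ATP-dependent luminescent signal (CellTiter-Glo) was the endpoint.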
Assay [7] can be described thus: Secretion counterscreen for inhibitors of the SERCaMP assay screened against the NCATS CANVASS Library (AID 1347390).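 Also: light from luciferase secreted into medium read as a measure of general secretion; series mostly up to about 77 µM; % is scaled to controls: 0 for no effect and ±100 for the full control effect.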 The gist of the method:
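Counterscreen for secretory-pathway interference: after 4 h attachment, SH-SY5Y-GLuc cells were exposed 20 hours to compounds (final 0.001 - 77 uM), then coelenterazine added and GLuc luminescence recorded; Brefeldin A served as control.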

A short description of assay [8]: qHTS for Antimalaria activity screened against the NCATS CANVASS Library (AID 1347380). Also: nearly all actives have a fitted effect of over 40% in size. Also: potency is read from the fitted curve at half-maximal effect. An outline of the steps:
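P. falciparum Dd2-infected RBCs (2.5% hematocrit final, 0.3% parasitemia) in Albumax II RPMI were exposed to compounds in an 11-point qHTS series for 72 h at 37C under 5% O2/5% CO2, then lysed with SYBR Green.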

Assay [9] can be described thus: HPAF-II Cancer Cell Toxicity qHTS against the NCATS CANVASS Library (AID 1347346). Also: series mostly up to about 38 µM; % is scaled to controls: 0 for no effect and ±100 for the full control effect; nearly all actives have a fitted effect of over 55% in size. An outline of the steps:
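HPAF-II cells were seeded at 1000 cells/well, allowed to settle for 4 h at 37 degrees C, then exposed to compounds in an 11-point series for 72 h. Viability was read by CellTiter-Glo luminescence.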

SMILES strings stand for the structures. Records with an inconclusive call do not appear. Unmarked numbers belong to inactive results. Calls of active or inactive are those of the source. Calls follow the shape of the dose curve; as a rule, active = well fitted curve in the direction sought with a large enough effect; inconclusive = small, poorly fitted or top-dose-only effect, or another doubt; inactive = no such curve, though single readings can be large; an effect the other way counts as inactive or inconclusive. Peptide text beside a SMILES is read from it. * marks the point of attachment. Octanoyl = CCCCCCCC(=O)*

Turning to `CCCCCCCC(=O)N[C@@H](CC(C)C)C(=O)N[C@H](C=O)CCC(=O)O` (Octanoyl-Leu-Glu-aldehyde), the Potency result in assay [1] was “inactive”.

Take `Oc1ccc([C@H]2Oc3ccc(/C=C/c4cc(O)cc(O)c4)cc3C2c2cc(O)cc(O)c2)cc1` (stereo partly specified): the Potency entry in assay [2] and in [4] was “inactive” throughout. Moreover, the result in [3] was inactive.

Turning to `O=C1CC(c2cc(O)cc(O)c2)Oc2cc(O)ccc21` (stereo unspecified), the Potency result in assay [1] is “inactive”. Also, the results for the Potency in assay [4] and in assay [5] were 7.41 µM (active) and 8.6 µM (active), respectively.

With `CCCCCCCCCCCCCCCC(=O)OC/C=C(\C)CCCC(C)CC(C)C(C)C` (stereo unspecified), the Potency result in assay [6], in assay [2], in assay [4] and in [7] was “inactive” in each case.

With `C=C[C@]1(C)CC[C@@H]([C@H](C)C(=O)/C=C/C(C)C)O1`, the Potency entry in assay [2], in assay [1] and in assay [7] was “inactive” in each case. Also, in [3], the outcome was inactive.

Regarding `CC12C[C@]3(O)O[C@@H](O1)[C@]1(COC(=O)c4ccccc4)[C@@H]3CC21OC1OC(CO)C(O)C(O)C1O` (stereo partly specified), the Potency result in [6] and in assay [8] was “inactive” each time.

Take `CO[C@@H]1[C@H](O)[C@@H](C)O[C@@H](OC[C@H]2/C=C/C=C/C(=O)C(C)C[C@H](C)C(O[C@@H]3O[C@H](C)CC4(OC(=O)O[C@@H]4C)C3O)[C@@H](C)/C=C/C(=O)OC2C)[C@@H]1OC` (stereo partly specified): the call in [3] was inactive. The Potency result in [1], in assay [4] and in [7] was “inactive” each time. Besides, in assay [5], the Potency is 15.3 µM (active).

For `COc1ccc([C@@H]2c3cc(OC)c(OC)cc3C(=O)[C@H](C)C2C)cc1OC` (stereo partly specified), the activity change, negative = cytotoxicity in assay [9] was 3.84% [at 7.64 µM]. Moreover, the activation in assay [1] is 4.12% [at 9.19 µM]. For the same molecule, in assay [4], the activity change, negative = depolarization is -7.07% [at 9.19 µM].

In the case of `CC1(C)[C@H](Br)CC[C@]23C[C@]4(C)C(=O)CC12C[C@H]34`, the Potency result in assay [9], in [6], in assay [2] and in assay [5] was “inactive” each time. Moreover, the result in [3] was inactive.

Regarding `CNc1ccc(Cl)cc1C(=O)OC[C@]1(C)[C@H]2CC[C@]3(C)[C@@H](C[C@@H](OC)[C@H](C)[C@H]3C3=C(O)C(=O)OC3O)[C@]2(C)CC[C@H]1O` (stereo partly specified), the Potency entry in assay [9], in assay [4] and in [7] was “inactive” each time. In assay [3], the molecule was called inactive. In addition, in [1], the Potency was 20.9 µM (active).

As to `CCC1=C2CCCN3C(=O)O[C@H]([C@H]1OC(C)=O)[C@H]23`, the Potency result in [6], in [1] and in [4] was “inactive” each time. In addition, the Potency in assay [8] was 0.0059 µM (active).

With `CC1(C)C=Cc2c(ccc3c2OC[C@@H](c2ccc(O)cc2O)C3)O1`, the Potency entry in [2] and in assay [1] was “inactive” in each case. Also, the outcome in [3] was inactive.

`CO[C@@H]1[C@H](O)[C@@H](C)O[C@@H](OC[C@@H]2C(C)OC(=O)/C=C/[C@H](C)C(O[C@@H]3O[C@H](C)CC4(OC(=O)O[C@@H]4C)C3O)[C@@H](C)CC(C)C(=O)CC[C@H]3OC23)[C@@H]1OC` (stereo partly specified): the Potency entry in assay [9], in assay [2], in assay [8], in assay [1], in assay [4] and in assay [7] was “inactive” each time.

On to `CC(O)/C=C/C1(O)C(C)(C)CC(O)CC1(C)O` (stereo unspecified), for which the Potency entry in [2], in [1] and in assay [4] was “inactive” in each case.
